Measured values reported in PubChem BioAssay.
The source made the active and inactive calls.

How the values were obtained:
Albumin (Bos taurus) = Albumin (Bos taurus) (UniProt P02769); test: bovine serum albumin binders on microarray, profiling panel, artefact control for SMM control protein annotation, biochemical, small-molecule microarray, Alexa647 label, 635/667 nm fluorescence (AID 1118); details: BSA-A647 binding, fluorescence 635 nm, higher = more signal;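 further: score merges 667 nm emission intensity and signal-to-noise per printed compound spot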
[1] = small-molecule microarray binders of probe aXIP, primary screen, biochemical, NeuroSMM set, 635/667 nm fluorescence (AID 1119); details: higher = more signal, called active from +8 up or from −8 down;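 further: probe is the protein aXip251-270 applied at 1 µg/mL to compound-printed slides; binding of probe to printed compounds measured as 667 nm fluorescence plus signal to noise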
[2] = small-molecule binders of probe aNOTCH3, primary screen, biochemical, small-molecule microarray, 635/667 nm fluorescence (AID 1120); details: higher = more signal;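 further: probe is a biotin-tagged antibody raised against NOTCH3 rather than NOTCH3 protein; score merges spot fluorescence near 667 nm with spot signal to noise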
[3] = small-molecule binders of probe aNOTCH2, primary screen, biochemical, small-molecule microarray, 635/667 nm fluorescence (AID 1121); details: higher = more signal;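 further: score merges feature fluorescence read at 667 nm with its signal to noise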
[4] = molecular target: Carbonic anhydrase 2 (Homo sapiens) (UniProt P00918); test: CAII small-molecule binders, profiling panel, biochemical, small-molecule microarray, Alexa647-labelled CAII (AID 1122); details: CAII-A647 binding fluorescence, higher = more signal
[5] = COS7 lysate on small-molecule microarray, probe aHis, 635 nm (AID 1123); details: COS7 cell lysate, fluorescence, higher = more signal;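 further: z-score combines 667nm fluorescence intensity with signal-to-noise per printed compound spot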
[6] = compound binding in COS7 lysate, probe aLAP1, primary screen, cell lysate, small-molecule microarray (AID 1124); details: probe aLAP1, fluorescence, higher = more signal;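 further: lysate comes from COS7 cells expressing LAP1 and is applied at 0.3 µg/mL; score merges spot fluorescence near 667 nm with signal-to-noise over triplicate slides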
Sam68 (KHDRBS1) = test: Sam68 small-molecule binders, primary screen, biochemical, small-molecule microarray, 635 nm fluorescence (AID 1125); details: small-molecule microarray binding, higher = more signal;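 further: score merges 667 nm channel intensity with signal to noise over triplicate slides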
[7] = system: Chordin-like protein 2 (CHRDL2); test: CHRDL2 small-molecule binders, primary screen, biochemical, small-molecule microarray, 635 nm fluorescence (AID 1126); details: small-molecule microarray binding, fluorescence 635 nm; higher = more signal;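 further: printed compound slides probed with Chrdl2 protein at 4 µg/mL for 1 h at 4 C; score merges 667 nm emission intensity with signal to noise over three replicate slides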
[8] = molecular target: Concanavalin-A (Canavalia ensiformis) (UniProt P02866); test: ConA small-molecule binders, primary screen, artefact control for SMM control protein annotation, biochemical, small-molecule microarray, Alexa647 label, 635 nm (AID 1127); details: ConA-A647 binding fluorescence, higher = more signal;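 further: z combines 667 nm emission intensity with signal-to-noise across three replicate slides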
[9] = anti-His antibody binders, primary screen, artefact control for SMM control protein annotation, biochemical, small-molecule microarray, 635 nm fluorescence (AID 1128); details: anti-His Alexa647 antibody binding, higher = more signal;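 further: score merges feature fluorescence with signal-to-noise for each printed compound spot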
[10] = system: Human papillomavirus type 1a E7 protein (residues 1-88); test: HPV1a E7 small-molecule binders, primary screen, biochemical, small-molecule microarray, residues 1-88, 635 nm (AID 1129); details: small-molecule microarray binding, fluorescence 635 nm; higher = more signal
[11] = molecular target: Focal adhesion kinase 1 (Homo sapiens) (UniProt Q05397); test: small-molecule microarray binders of FAK, primary screen, biochemical, 635/667 nm fluorescence, BSA, DTT (AID 1130); details: PTK2 binding, 635 nm fluorescence, higher = more signal;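 further: composite of spot emission at 667 nm and signal to noise over triplicate slides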
[12] = system: Fibrinogen (Alexa647-labelled); test: fibrinogen binders on compound microarrays, profiling panel, artefact control for SMM control-protein annotation, biochemical, small-molecule microarray, 635/667 nm fluorescence (AID 1131); details: fibrinogen-A647 binding fluorescence, higher = more signal;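 further: z-score merges 667 nm fluorescence with per-spot signal-to-noise over triplicate slides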
[13] = molecular target: Follistatin (Homo sapiens) (UniProt P19883); test: follistatin binders on small-molecule microarrays, primary screen, biochemical, small-molecule microarray, 635/667 nm fluorescence (AID 1132); details: FST binding, 635 nm fluorescence, higher = more signal
[14] = molecular target: Fibroblast growth factor 2 (Homo sapiens) (UniProt P09038); test: FGF2 binders on small-molecule microarrays, primary screen, biochemical, small-molecule microarray, 635/667 nm fluorescence (AID 1133); details: small-molecule microarray binding, FGF2, fluorescence 635/667; higher = more signal
[15] = mitochondrial membrane potential change in A549 cells, profiling panel, cell-based, JC-1 fluorescence, basal, 24 h, 100 nL (AID 1138); details: higher = more signal;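 further: A549 lung adenocarcinoma cells under basal conditions with no added stimulus; test concentration not given here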
Lefty1 = Lefty1 binders on small-molecule microarrays, primary screen, biochemical, small-molecule microarray, 635/667 nm fluorescence (AID 1139); details: small-molecule microarray binding, fluorescence 635/667; higher = more signal
[16] = system: wheat germ agglutinin (Triticum aestivum), Alexa647-labelled; test: wheat germ agglutinin binders on compound microarrays, profiling panel, artefact control for SMM control-protein annotation, biochemical, small-molecule microarray, 635/667 nm fluorescence (AID 1140); details: WGA-A647 binding, 635 nm fluorescence, higher = more signal;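 further: score merges 667 nm feature emission with signal to noise over triplicate slides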
[17] = molecular target: Luciferin 4-monooxygenase (Photinus pyralis) (UniProt P08659); test: firefly luciferase enzyme inhibitors, primary screen, biochemical, luminescence, purified enzyme, 2006 set (AID 1141); details: SteadyGlo luminescence, 30 min, higher = more signal, called active from +8 up or from −8 down;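 further: cell-free assay with purified firefly luciferase at 100 ng per well in PBS; test concentration not given here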
Chain of Luciferin 4-monooxygenase (Photinus pyralis) (P08659 whole entry, looked up): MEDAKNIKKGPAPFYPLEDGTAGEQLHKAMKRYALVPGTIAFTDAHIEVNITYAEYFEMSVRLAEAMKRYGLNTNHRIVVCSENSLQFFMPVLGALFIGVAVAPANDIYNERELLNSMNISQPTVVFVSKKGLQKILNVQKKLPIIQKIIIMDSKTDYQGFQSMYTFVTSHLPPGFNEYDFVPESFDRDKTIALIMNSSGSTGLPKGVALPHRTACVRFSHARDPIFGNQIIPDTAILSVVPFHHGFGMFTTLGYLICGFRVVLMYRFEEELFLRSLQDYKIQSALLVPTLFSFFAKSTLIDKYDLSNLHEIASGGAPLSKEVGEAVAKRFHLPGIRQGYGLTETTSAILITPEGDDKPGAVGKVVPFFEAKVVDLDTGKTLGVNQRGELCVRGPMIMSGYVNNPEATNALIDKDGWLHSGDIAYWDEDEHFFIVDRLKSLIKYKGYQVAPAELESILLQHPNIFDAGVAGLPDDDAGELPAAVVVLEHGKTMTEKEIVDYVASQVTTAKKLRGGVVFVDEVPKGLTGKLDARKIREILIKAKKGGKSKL

Chain of Albumin (Bos taurus) (P02769 whole entry, looked up): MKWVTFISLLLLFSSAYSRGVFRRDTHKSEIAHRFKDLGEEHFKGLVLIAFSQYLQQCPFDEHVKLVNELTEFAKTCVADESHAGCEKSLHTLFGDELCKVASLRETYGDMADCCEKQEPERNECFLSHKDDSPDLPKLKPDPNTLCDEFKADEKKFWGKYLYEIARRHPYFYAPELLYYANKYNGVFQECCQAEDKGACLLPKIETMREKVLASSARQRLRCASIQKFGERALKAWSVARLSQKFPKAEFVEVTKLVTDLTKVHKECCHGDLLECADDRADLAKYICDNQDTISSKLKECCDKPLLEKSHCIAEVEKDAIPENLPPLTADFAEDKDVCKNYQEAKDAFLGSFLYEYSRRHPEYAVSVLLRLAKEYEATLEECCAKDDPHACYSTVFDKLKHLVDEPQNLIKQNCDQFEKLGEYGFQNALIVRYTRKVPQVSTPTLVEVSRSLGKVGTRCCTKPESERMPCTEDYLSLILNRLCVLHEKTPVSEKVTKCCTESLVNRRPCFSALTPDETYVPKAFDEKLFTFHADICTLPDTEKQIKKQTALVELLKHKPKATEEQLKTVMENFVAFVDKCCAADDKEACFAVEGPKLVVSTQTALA
Chain of Focal adhesion kinase 1 (Homo sapiens) (Q05397 whole entry, looked up): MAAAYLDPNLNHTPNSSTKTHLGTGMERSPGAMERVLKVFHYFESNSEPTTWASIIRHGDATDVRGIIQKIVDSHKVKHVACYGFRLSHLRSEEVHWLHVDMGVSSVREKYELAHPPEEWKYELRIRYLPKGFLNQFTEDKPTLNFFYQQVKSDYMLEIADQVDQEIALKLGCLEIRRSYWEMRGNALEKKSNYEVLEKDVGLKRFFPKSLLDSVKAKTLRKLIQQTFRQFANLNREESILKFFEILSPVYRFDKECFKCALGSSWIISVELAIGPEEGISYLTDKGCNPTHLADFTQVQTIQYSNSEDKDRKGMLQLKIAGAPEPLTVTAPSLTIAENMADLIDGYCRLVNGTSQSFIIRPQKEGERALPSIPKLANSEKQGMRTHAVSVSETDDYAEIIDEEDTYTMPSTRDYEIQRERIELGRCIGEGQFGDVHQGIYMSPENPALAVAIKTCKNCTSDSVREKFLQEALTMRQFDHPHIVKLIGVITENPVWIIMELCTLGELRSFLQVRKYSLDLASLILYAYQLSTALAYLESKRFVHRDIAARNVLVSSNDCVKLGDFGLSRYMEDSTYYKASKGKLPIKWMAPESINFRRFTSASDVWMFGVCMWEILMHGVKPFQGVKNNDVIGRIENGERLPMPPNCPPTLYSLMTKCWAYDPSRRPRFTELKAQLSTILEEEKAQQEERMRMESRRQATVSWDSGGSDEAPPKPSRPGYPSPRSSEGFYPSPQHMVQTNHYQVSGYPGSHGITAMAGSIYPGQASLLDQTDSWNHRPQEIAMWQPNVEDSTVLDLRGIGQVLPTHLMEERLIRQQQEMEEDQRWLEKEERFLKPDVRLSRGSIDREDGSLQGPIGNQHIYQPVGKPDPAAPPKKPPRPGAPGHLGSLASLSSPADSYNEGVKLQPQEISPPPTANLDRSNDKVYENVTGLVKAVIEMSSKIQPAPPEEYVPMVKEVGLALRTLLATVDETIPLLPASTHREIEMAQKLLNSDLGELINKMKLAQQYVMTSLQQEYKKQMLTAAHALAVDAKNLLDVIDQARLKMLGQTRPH
Chain of Fibroblast growth factor 2 (Homo sapiens) (P09038 whole entry, looked up): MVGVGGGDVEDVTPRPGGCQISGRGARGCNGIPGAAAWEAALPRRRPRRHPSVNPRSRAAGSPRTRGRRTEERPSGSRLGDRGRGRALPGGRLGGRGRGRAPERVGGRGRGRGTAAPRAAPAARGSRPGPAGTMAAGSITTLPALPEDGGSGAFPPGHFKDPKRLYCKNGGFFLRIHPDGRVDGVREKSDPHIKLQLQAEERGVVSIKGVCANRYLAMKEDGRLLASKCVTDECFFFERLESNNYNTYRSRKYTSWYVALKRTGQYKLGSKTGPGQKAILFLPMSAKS
Chain of Follistatin (Homo sapiens) (P19883 whole entry, looked up): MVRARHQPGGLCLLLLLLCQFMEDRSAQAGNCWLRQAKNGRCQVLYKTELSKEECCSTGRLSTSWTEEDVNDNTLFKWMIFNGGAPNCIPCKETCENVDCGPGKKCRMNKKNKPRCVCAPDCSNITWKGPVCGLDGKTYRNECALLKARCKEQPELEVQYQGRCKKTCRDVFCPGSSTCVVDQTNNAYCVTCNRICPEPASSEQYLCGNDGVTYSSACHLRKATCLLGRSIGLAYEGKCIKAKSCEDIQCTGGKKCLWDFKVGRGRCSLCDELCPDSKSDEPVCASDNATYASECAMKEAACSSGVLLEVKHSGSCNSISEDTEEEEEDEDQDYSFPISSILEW
Chain of Concanavalin-A (Canavalia ensiformis) (P02866 whole entry, looked up): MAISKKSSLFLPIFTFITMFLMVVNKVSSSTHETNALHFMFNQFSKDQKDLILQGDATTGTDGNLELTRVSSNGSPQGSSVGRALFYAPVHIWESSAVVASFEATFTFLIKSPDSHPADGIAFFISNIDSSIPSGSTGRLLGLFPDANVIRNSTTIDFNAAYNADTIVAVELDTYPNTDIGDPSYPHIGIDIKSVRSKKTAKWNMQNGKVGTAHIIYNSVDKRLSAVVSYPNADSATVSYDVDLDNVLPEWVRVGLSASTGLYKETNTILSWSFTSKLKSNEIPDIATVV

Compound	composite z-score (Albumin (Bos taurus))	composite Z-score [1]	composite z-score [2]	composite z-score [3]	composite z-score [4]	composite z-score [5]	composite z-score [6]	composite z-score (Sam68 (KHDRBS1))	composite z-score [7]	composite z-score [8]	composite z-score [9]	composite z-score [10]	composite z-score [11]	composite z-score [12]	composite z-score [13]	composite z-score [14]	z-score [15]	composite z-score (Lefty1)	composite z-score [16]	z-score [17]
CC(CCN1CCCc2nc(C)c(C)cc21)=NO[C@H](C)c1cn([C@H](CO)Cc2ccccc2)nn1	0.177	0.271 (inactive)	0.159	-0.112	0.236	0.497	0.0249	1.28	0.618	-0.113	0.906	0.474	0.402	0.166	0.564	0.559	-0.776	0.931	0.108	0.0837 (inactive)
CC(=O)OC[C@H]1O[C@H](C#CCCc2ccccc2)C=C[C@@H]1OC(C)=O	0.829	-0.399 (inactive)	0.106	-0.0727	0.376	2.2	-0.332	0.179	0.697	0.127	0.538	-0.417	-0.34	0.884	0.518	0.461	0.0303	1.22	-0.225	-0.97 (inactive)
C#CCCCON=C1[C@H]2CCn3c(=O)n(Cc4cc5c(cc4Cl)OCO5)c(=O)n3[C@H]2[C@H](O)[C@@H]2O[C@H]12	-0.252	-0.141 (inactive)	-0.0178	-0.106	-0.0303	-0.138	-0.122	0.431	0.424	0.656	0.229	0.522	-0.383	0.0676	0.751	0.486	0.146	0.748	-0.232	0.303 (inactive)
COc1ccc2c(c1)O[C@@H](c1cccc(C(F)(F)F)c1)[C@H](O)C2=O	0.442	0.115 (inactive)	-0.152	-0.0761	0.0122	-0.0749	0.0318	0.642	0.647	0.494	0.0408	0.584	0.0103	0.289	0.282	0.656	0.903	0.309	0.408	0.335 (inactive)
CO[C@@H]1[C@H](O)CO[C@H]1C=Cc1ccccc1	0.24	-0.173 (inactive)	-0.127	-0.0956	0.405	0.402	0.388	0.243	0.144	0.17	0.286	0.219	0.0086	0.543	0.251	0.273	-0.75	0.28	-0.07	-0.339 (inactive)
C=CCOCC1CN2[C@@H](CC[C@@H](C)[C@@H]2c2ccc(Br)cc2)C(=O)O1 (stereo not given in full)	-0.509	0.419 (inactive)	-0.0932	-0.189	-0.401	-0.329	0.975	-0.85	0.562	-0.172	0.24	-0.695	-0.262	-0.5	0.119	0.166	1.88	0.262	-0.16	-0.764 (inactive)
CCN1C(=O)[C@H]2[C@H]3[C@H](O)[C@H](O)CC(=NO[C@H](C)c4cn([C@@H]5COC[C@H]5O)nn4)[C@@H]3CC[C@H]2C1=O	0.0418	-0.115 (inactive)	-0.0948	-0.04	-0.281	0.151	-0.0932	0.126	0.244	-0.0703	-1.33	-0.0712	0.339	0.178	-0.537	0.092	-0.444	0.371	-0.215	0.846 (inactive)
CC(=O)OC[C@H]1O[C@H](C#CCC2CCCCC2)C=C[C@@H]1OC(C)=O	0.718	-0.106 (inactive)	-0.154	-0.0632	0.494	0.853	0.53	0.953	0.32	1.04	0.502	0.916	-0.146	0.672	0.675	0.339	0.587	0.513	0.371	-2.68 (inactive)
CC(C)[C@@H](OCc1ccccc1)[C@H](C)C=NOC[C@@H](O)[C@H]1O[C@@H]2OC(C)(C)O[C@@H]2[C@H]1O	0.0762	0.528 (inactive)	-0.0014	-0.147	-0.0043	0.223	0.614	0.574	0.314	1.07	2.33	0.387	0.137	0.941	0.214	0.635	-0.958	0.768	0.234	-0.587 (inactive)
O=C1[C@H]2[C@H]3[C@H](O)[C@H](O)CC(=NO[C@@H]4O[C@H](CO)[C@@H](O)[C@H](O)[C@H]4O)[C@@H]3CC[C@H]2C(=O)N1c1cccc(Oc2ccccc2)c1	0.29	-0.65 (inactive)	-0.0391	-0.104	-0.0428	0.109	0.106	0.324	0.775	0.588	0.13	0.542	0.0405	0.578	0.858	0.948	-0.728	0.879	0.335	0.825 (inactive)
COC(=O)[C@@H]1CC[C@H](C)[C@@H](c2ccc(Br)cc2)N1C[C@@H](O)CN=[N+]=[N-]	-0.236	-0.509 (inactive)	0.0016	-0.18	-0.0121	0.23	0.546	0.56	0.401	-0.0032	0.215	-0.0633	-0.0902	0.128	0.4	0.4	-0.822	0.45	-0.0107	0.0386 (inactive)
CCOC(=O)NN=C1C[C@@H](O)[C@@H](O)[C@@H]2[C@@H]3C(=O)N(c4ccc(F)cc4F)C(=O)[C@@H]3CC[C@H]12	0.123	-0.623 (inactive)	-0.0879	-0.107	-0.0212	0.0971	0.0173	0.108	0.529	0.0692	0.142	0.301	-0.0292	0.233	0.515	0.577	-0.778	0.449	0.161	1.18 (inactive)
Cc1ccc(C(C)C)n1C(=O)OC(C)(C)C	-0.0834	1.17 (inactive)	-0.118	-0.153	-0.0359	0.0884	0.322	0.456	0.501	0.173	-0.165	0.474	0.691	-0.115	0.54	0.29	1.99	0.494	0.188	-1.7 (inactive)
COC(=O)[C@H](C)NC(=O)CCC1CC(OC(=O)NCc2cccc3ccccc23)CC2(CCCC(COC(=O)NCCCN3CCCC3=O)O2)O1 (stereo not given in full)	0.559	-0.0448 (inactive)	0.0485	-0.132	0.378	0.519	0.0377	1.32	0.131	1.1	0.383	1.11	0.926	0.821	0.413	0.0982	-0.262	1.23	0.485	0.86 (inactive)
C=CC[C@@H]1C=CC(ON=C(C)C)[C@@H](CO)O1 (stereo not given in full)	-0.282	0.112 (inactive)	-0.0288	-0.19	-0.341	-0.301	-0.178	-1.11	-0.213	-0.0875	3.16	-0.901	0.0886	-0.445	-0.356	-0.458	0.178	-0.0561	-0.0488	-0.0424 (inactive)
COc1ccc(-c2cnnc(CCCn3ccnc3-c3ccccc3)n2)cc1	0.223	0.391 (inactive)	0.291	-0.126	0.536	0.0412	1.08	0.943	0.919	0.418	1.39	0.538	0.107	0.747	0.836	0.475	0.787	0.592	0.138	0.313 (inactive)
CC(CCN1CCCCc2nc(C)c(C)cc21)=NO[C@@H](C)c1cc(-c2c(C)cc(C)cc2C)no1	0.335	-0.0861 (inactive)	-0.231	-0.0904	-0.079	-0.257	0.197	-1.33	-0.734	-1.84	-0.335	-0.384	0.0796	-0.317	-0.673	-0.682	1.91	-0.315	-0.547	-1.49 (inactive)
CC(CCC(=O)OC[C@H]1O[C@H](C#Cc2ccccc2)C=C[C@@H]1Oc1ccc(C)cc1)=NOC(C)CN1CCCc2nc(C)c(C)cc21 (stereo not given in full)	0.412	-0.266 (inactive)	-0.0647	-0.0793	-0.0994	1.12	-0.114	1.14	0.281	0.924	1.09	0.886	0.659	0.564	0.686	0.507	0.238	0.596	0.418	0.0139 (inactive)
